# Inconclusive results are not listed. A call without a number means that no potency is given here. Unmarked numbers belong to inactive results. The source made the active and inactive calls. Calls come from the whole dose curve; as a rule, active = well fitted curve in the direction sought with a large enough effect; inconclusive = small, poorly fitted or top-dose-only effect, or another doubt; inactive = no such curve, though single readings can be large; an effect the other way counts as inactive or inconclusive.
# Assays:
# [1] = target: Aldehyde dehydrogenase, mitochondrial (Homo sapiens) (UniProt P05091); experiment: qHTS for Inhibitors of the Aldehyde Dehydrogenase Family (ALDH2) Primary screen (AID 2061308); note: nearly all actives have a fitted effect of over 55% in size; note: potency is the fitted concentration of half-maximal effect
# [2] = target: Retinaldehyde dehydrogenase 3 (Homo sapiens) (UniProt P47895); experiment: qHTS for Inhibitors of the Aldehyde Dehydrogenase Family (ALDH1A3) Validation screen (AID 2061312); note: nearly all actives have a fitted effect of over 45% in size
# [3] = target: Retinaldehyde dehydrogenase 3 (Homo sapiens) (UniProt P47895); experiment: qHTS for Inhibitors of the Aldehyde Dehydrogenase Family (ALDH1A3) Primary screen (AID 2061315)
# [4] = BET inhibitor-based combinations targeting novel dependencies in MECOM-rearranged (r) AML: MV-4-11 cell line (AID 2202233); note: nearly all actives have a fitted effect of over 45% in size; note: potency is the fitted concentration of half-maximal effect
# Outline: (§1)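 First, 500 cells per well were seeded; next, drugs were pinned as 11-point doses; then plates sat 48 hr in the incubator; finally CellTiter-Glo was added and luminescence read, with AUC and Z-AUC computed.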
# [5] = BET inhibitor-based combinations targeting novel dependencies in MECOM-rearranged (r) AML: HNT-34 cell line (AID 2202234); note: nearly all actives have a fitted effect of over 35% in size; note: potency is the fitted concentration of half-maximal effect
# Outline: as §1
# [6] = BET inhibitor-based combinations targeting novel dependencies in MECOM-rearranged (r) AML: AML-191 cell line (AID 2202236; note: nearly all actives have a fitted effect of over 35% in size; note: potency is the fitted concentration of half-maximal effect)
# Outline: (§2)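 Each compound was tested at eleven concentrations on cells seeded at 500/well. After two days' incubation, ATP-based luminescence reported viability; responses relative to DMSO and blank wells yielded AUC and cell-line-centred Z-AUC.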
# [7] = BET inhibitor-based combinations targeting novel dependencies in MECOM-rearranged (r) AML: SET-2 cell line (AID 2202231); settings: SET-2 AML cells viability, CellTiter-Glo luminescence, 48 h; viability: stronger effect = lower value, concentration not given here; note: nearly all actives have a fitted effect of over 35% in size; note: potency is the fitted concentration of half-maximal effect
# Outline: as §2
# [8] = BET inhibitor-based combinations targeting novel dependencies in MECOM-rearranged (r) AML: AML-194 cell line (AID 2202237; note: nearly all actives have a fitted effect of over 40% in size; note: potency is the fitted concentration of half-maximal effect)
# Outline: as §2
# [9] = target: Retinal dehydrogenase 2 (Homo sapiens) (UniProt O94788); experiment: qHTS for Inhibitors of the Aldehyde Dehydrogenase Family (ALDH1A2) Confirmation screens (AID 2061314); note: nearly all actives have a fitted effect of over 65% in size; note: potency is the fitted concentration of half-maximal effect
# [10] = BET inhibitor-based combinations targeting novel dependencies in MECOM-rearranged (r) AML: OCI-AML3 cell line (AID 2202232); settings: Potency: OCI-AML3 viability; note: nearly all actives have a fitted effect of over 35% in size; note: potency is the fitted concentration of half-maximal effect
# Outline: as §2
# [11] = BET inhibitor-based combinations targeting novel dependencies in MECOM-rearranged (r) AML: UCSD-AML1 cell line (AID 2202235); note: nearly all actives have a fitted effect of over 40% in size; note: potency is the fitted concentration of half-maximal effect
# Outline: as §1
# [12] = target: Aldehyde dehydrogenase 1A1 (Homo sapiens) (UniProt P00352); experiment: qHTS for Inhibitors of the Aldehyde Dehydrogenase Family (ALDH1A1) Confirmatory screens (AID 2061316); note: potency is the fitted concentration of half-maximal effect; nearly all actives have a fitted effect of over 65% in size
compound,measurement,setting,value
CNCc1ccc(C)c(NC(=O)c2ccc(Nc3nc(-c4ccccc4)c4ccccc4n3)cc2)c1,Potency,[1],inactive
same,Potency,[2],inactive
same,Potency,[3],inactive
same,Potency,[4],13.2 µM (active)
same,Potency,[5],20.9 µM (active)
same,Potency,[6],20.9 µM (active)
OCCNC1CCCc2c1[nH]c1ccc(-c3ccccc3)cc21 (centres undefined),Potency,[1],inactive
same,Potency,[2],inactive
same,Potency,[3],inactive
same,Potency,[7],11.8 µM (active)
same,Potency,[5],14.8 µM (active)
same,Potency,[6],16.6 µM (active)
same,Potency,[8],13.2 µM (active)
CC(=O)NC(c1ccco1)c1cc(Cl)c2ccc(Cl)nc2c1O (centres undefined),Potency,[1],inactive
same,Potency,[9],6.34 µM (active)
Cc1cnc(Nc2ccc(CN3CCOCC3)cc2)nc1Nc1cccc(S(=O)(=O)NC(C)(C)C)c1,Potency,[1],inactive
same,Potency,[2],inactive
same,Potency,[3],inactive
same,Potency,[7],2.63 µM (active)
same,Potency,[10],2.63 µM (active)
same,Potency,[4],0.417 µM (active)
same,Potency,[5],1.18 µM (active)
same,Potency,[11],1.48 µM (active)
same,Potency,[6],2.63 µM (active)
same,Potency,[8],2.35 µM (active)
N#Cc1c(-c2ccc(Cl)cc2)no[n+]1[O-],Potency,[1],7.94 µM (active)
same,Potency,[9],10.1 µM (active)
same,Potency,[3],inactive
Cc1cnc(-c2ccccc2C(C)C)nc1NCc1ccc(-n2ccnn2)cc1,Potency,[1],inactive
same,Potency,[2],inactive
same,Potency,[3],inactive
same,viability,[7],86.2%
same,Potency,[11],inactive
same,Potency,[8],inactive
C[C@H]1O[C@@H](O[C@H]2[C@@H](O)C[C@H](O[C@H]3[C@@H](O)C[C@H](O[C@H]4CC[C@@]5(C)[C@H](CC[C@@H]6[C@@H]5C[C@@H](O)[C@]5(C)[C@@H](C7=CC(=O)OC7)CC[C@]65O)C4)O[C@@H]3C)O[C@@H]2C)C[C@H](O)[C@@H]1O,Potency,[1],inactive
same,Potency,[2],inactive
same,Potency,[3],inactive
same,Potency,[10],0.118 µM (active)
same,Potency,[4],0.105 µM (active)
same,Potency,[11],0.132 µM (active)
same,Potency,[6],0.132 µM (active)
same,Potency,[8],0.118 µM (active)
Cn1ncc(Cl)c1-c1cc(C(=O)NC(CN)Cc2ccc(F)c(F)c2)oc1Cl (centres undefined),Potency,[1],inactive
same,Potency,[2],inactive
same,Potency,[3],inactive
same,Potency,[10],18.6 µM (active)
same,Potency,[4],11.8 µM (active)
same,Potency,[5],18.6 µM (active)
same,Potency,[11],13.2 µM (active)
same,Potency,[6],20.9 µM (active)
same,Potency,[8],18.6 µM (active)
CCCC1(CCC)CCC2(CCN(CCCN(CC)CC)C2)CC1,Potency,[1],inactive
same,Potency,[2],inactive
same,Potency,[3],inactive
same,Potency,[10],7.42 µM (active)
same,Potency,[4],6.61 µM (active)
same,Potency,[5],4.68 µM (active)
same,Potency,[11],8.33 µM (active)
same,Potency,[6],9.34 µM (active)
same,Potency,[8],9.34 µM (active)
c1nc(NCC2CCCOC2)c2cc(-c3ccc4c(c3)OCO4)ccc2n1 (centres undefined),Potency,[1],inactive
same,Potency,[9],11.3 µM (active)
same,Potency,[3],inactive
CCC(=O)NS(=O)(=O)c1ccc(-c2c(-c3ccccc3)noc2C)cc1,Potency,[1],inactive
same,Potency,[2],inactive
same,Potency,[3],inactive
same,Potency,[10],inactive
same,Potency,[4],inactive
same,Potency,[5],inactive
same,Potency,[6],inactive
N#Cc1c(-c2ccc(F)c(Br)c2)no[n+]1[O-],Potency,[1],3.98 µM (active)
same,Potency,[9],2.52 µM (active)
same,Potency,[3],inactive
same,Potency,[12],20.1 µM (active)
CCOc1ccc(NC(=O)NCC2CCCN2c2ccc(OC)cc2)cc1 (centres undefined),Potency,[1],inactive
same,Potency,[9],14.2 µM (active)
Cn1ncc(Cl)c1-c1cc(C(=O)N[C@H](CN)Cc2ccc(F)c(F)c2)sc1Cl,Potency,[1],inactive
same,Potency,[2],inactive
same,Potency,[3],inactive
same,Potency,[7],20.9 µM (active)
same,Potency,[4],16.6 µM (active)
same,Potency,[5],16.6 µM (active)
same,Potency,[11],13.2 µM (active)
same,Potency,[6],26.3 µM (active)
same,Potency,[8],16.6 µM (active)
COc1ccc(C(=O)CC2(O)C(=O)Nc3c(Cl)ccc(Cl)c32)cc1 (centres undefined),Potency,[1],inactive
same,Potency,[2],inactive
same,Potency,[3],inactive
same,Potency,[7],0.934 µM (active)
same,Potency,[4],inactive
same,Potency,[6],1.05 µM (active)
same,Potency,[8],1.86 µM (active)
Cc1c(NC(=O)OC[C@@H]2COCCN2)cn2ncnc(Nc3ccc4c(cnn4Cc4cccc(F)c4)c3)c12,Potency,[1],inactive
same,Potency,[2],inactive
same,Potency,[3],inactive
same,Potency,[10],10.5 µM (active)
same,Potency,[4],18.6 µM (active)
same,Potency,[5],20.9 µM (active)
same,Potency,[8],23.5 µM (active)
Cn1c(=O)c2c(ncn2CC2OCCO2)n(C)c1=O,Potency,[1],inactive
same,Potency,[2],inactive
same,Potency,[3],inactive
same,viability,[7],103%
same,Potency,[10],inactive
same,Potency,[5],inactive
same,Potency,[11],inactive
same,Potency,[6],inactive
same,Potency,[8],inactive
Cc1[nH]c2ccccc2c1CCNCc1ccc(/C=C/C(=O)NO)cc1,Potency,[1],inactive
same,Potency,[2],inactive
same,Potency,[10],0.0661 µM (active)
same,Potency,[4],0.0525 µM (active)
same,Potency,[5],0.0934 µM (active)
same,Potency,[8],0.105 µM (active)
CC(=O)Nc1sc2c(c1-c1nc3ccccc3s1)CCN(C(C)C)C2,Potency,[1],inactive
same,Potency,[9],28.3 µM (active)
same,Potency,[3],inactive
COc1ccc(C2=Nn3c(nnc3-c3ccc(OC)cc3OC)SC2)cc1,Potency,[1],inactive
same,Potency,[9],inactive
same,Potency,[3],inactive
Cc1ccc2nc3sc(C(=O)N4CCN(C5CCN(C)CC5)CC4)cc3cc2c1,Potency,[1],inactive
same,Potency,[9],inactive
same,Potency,[3],inactive
same,Potency,[12],12.7 µM (active)

# — PubChem BioAssay (NCATS)
